Screening results from PubChem BioAssay.
UCHL1 inh: human UCHL1 deubiquitinase inhibition. purified UCHL1, Ub-rhodamine cleavage fluorescence. 0.2% of 47,000 active. inhibition, % at 20 µM
USP8 block: blocks human USP8 ubiquitin-rhodamine cleavage; 4.2% of 47,000 active; inhibition, % at 20 µM; P40818; AID 1645853; purified USP8, Ub-rhodamine cleavage fluorescence, 30 min
USP7 block: blocks human USP7 ubiquitin-rhodamine cleavage; Q93009; purified USP7, Ub-rhodamine cleavage fluorescence; inhibition, % at 20 µM; 0.3% of 47,000 active; AID 1645854
USP10 inh: inhibitors of human USP10 deubiquitinase; inhibition, % at 20 µM; purified USP10, Ub-rhodamine fluorescence, 60 min; 1.1% of 47,000 active
Each line names hits and unclear results; the compound was inactive in the other large screens. In the library only some 4.6% were active in any assay of this set; here they are far more common. Cut-off read from the data, not from the text of the source: active = inhibition above about 30%; inactive = the rest.

Cc1ccc(C2CC(=O)C3=C(C2)Nc2ccccc2N(C(=O)c2ccccc2)C3c2ccccc2)cc1 (stereo not drawn)	USP8 block 30.5
CC(=O)N1Cc2ccccc2OC2(CCN(CC(=O)Nc3c(C)cc(C)cc3C)CC2)C1	none
Cc1cc(-c2cnc(C)nc2C2CCCN(C(=O)Cc3ccccc3F)C2)on1 (stereo not drawn)	none
CCn1cc(S(=O)(=O)NCc2ccccc2)c2cccnc21	USP8 block 35.2
Cn1nc(C(=O)N2CCC(c3ccccc3)C2)c2c1-c1ccsc1CC2 (stereo not drawn)	USP8 block 73.5
Cc1ccc(-c2c(C(=O)O)sc3c2NC(=O)CC3c2cccc(F)c2)cc1 (stereo not drawn)	none
O=C(Nc1nc2c(s1)CN(C(=O)c1cc(-c3ccco3)on1)CC2)C1CCCO1 (stereo not drawn)	USP8 block 59
COCCCn1c(C(=O)Nc2cccc(C)c2)cc2c(=O)n3cccc(C)c3nc21	none
Cc1c(C)n2c(SCC(=O)Nc3cccc(Cl)c3)nnc2[nH]c1=O	none
Nc1c(C(=O)NCC2CCCO2)nnn1-c1ccccc1Cl (stereo not drawn)	USP8 block 32
COc1cccc(NC(=O)Cn2c(=O)n(CCCC(=O)NCc3ccco3)c(=O)c3ccccc32)c1	none
COc1cccc(CNC(=O)C2c3c(ncn3C)CCN2Cc2cccnc2)c1 (stereo not drawn)	none
Cc1cnc(C2CN(S(=O)(=O)c3ccccc3C)CCO2)cn1 (stereo not drawn)	none
COc1cccc(O[C@@H]2C[C@@H](NC(=O)c3ccccc3)[C@H](O)[C@H]2O)c1	none
c1ccc(C2CC(c3ccco3)n3ncnc3N2)cc1 (stereo not drawn)	none
O=S(=O)(c1cccc2cccnc12)N1CCC(N2CCCCC2)CC1	none
COc1cc(NC(=O)Cc2ccc3c(c2)OCCO3)c(OC)cc1Cl	USP8 block 48.8
CCCNC(=O)c1ccc(-n2nc(C)c3c2CC(C)(C)CC3=O)cc1	none
O=C(Nc1c2c(nn1-c1ccc([N+](=O)[O-])cc1)CSC2)c1c(F)cccc1F	USP10 inh 34.2
COCCNC(=O)CN1C(=O)c2ccccc2C1c1c(-c2cc(OC)ccc2OC)[nH]c2ccccc12 (stereo not drawn)	none
Cc1cc(S(=O)(=O)[C@H]2CS(=O)(=O)C[C@@H]2N2CCCCC2)ccc1F	none
O=C(c1nc(-c2cnccn2)no1)N1CCN(Cc2ccccc2)CC1	none
Cc1ccc2ccc3c(c2n1)OC(N)=C(C#N)C3c1ccncc1 (stereo not drawn)	USP8 block 66
COCCCNC(=O)c1ccc(Cn2c(=O)c3ccccc3n(CC(=O)NCc3ccco3)c2=O)cc1	none
Cc1nn(-c2ccccc2)c2c1nc(CCC(=O)N1CCN(c3ccccc3F)CC1)c(=O)n2C	none
CCN1CCC2(CC1)N=C(c1ccccc1)CC(c1cccc(OC)c1O)N2 (stereo not drawn)	USP8 block 59.6
Cc1sc(NC(=O)Cn2nnc3ccccc3c2=O)nc1-c1ccc2c(c1)CCN2C(=O)C(C)C	none
COc1ccc2nc(NC(=O)CCn3c(-c4ccccc4)cc(C(C)=O)c3C)sc2c1	none
Cc1ccc(-c2noc(CNc3ccc(Oc4ccccc4)cc3)n2)cc1	USP8 block 79
COc1ccc2nc(NC(=O)c3cc4ccc5cccnc5c4[nH]3)sc2c1	USP8 block 79.9, USP10 inh 32.7
Cc1ccc2c(c1)[nH]c1c(N3CCc4ccccc4C3)ncnc12	USP8 block 35
Cc1sc(NC(=O)Cn2nnc3ccccc32)nc1-c1ccc2c(c1)CCN2C(=O)c1ccccc1F	USP8 block 50, USP10 inh 56
O=C(c1cc2ccccc2o1)[C@@H]1[C@@H]2CCCN2[C@]2(C(=O)Nc3c(Cl)cccc32)[C@@]12C(=O)Nc1ccccc12	none
O=C(Nc1c2c(nn1-c1ccc([N+](=O)[O-])cc1)CS(=O)(=O)C2)c1cccs1	none
O=S(=O)(c1cccc2cccnc12)N1CCCC1c1ccc(F)cc1 (stereo not drawn)	none
COc1ccc2c(c1)CCc1c-2n[nH]c1C(=O)NCCN1CCOCC1	none
COc1ccc(CCNC(=O)Cn2c(=O)c3sccc3n(Cc3ccccc3C#N)c2=O)cc1OC	none
COc1ccccc1OCCSc1nnc(-c2ccc3c(c2)OCCCO3)n1C	USP7 block 77.9
Cc1cn2nnc(C(=O)Nc3ccc(Cl)c(Cl)c3)c2c(=O)[nH]1	USP8 block 96.5
CN(C)S(=O)(=O)c1ccc2nc(NC(=O)c3ccc4ccccc4n3)sc2c1	none
Cc1cc(NS(=O)(=O)c2ccc(NC(=O)c3ccc(N4CCCC4)c([N+](=O)[O-])c3)cc2)no1	USP10 inh 31.4
